Experiment [1] can be described thus: qHTS assay to identify small molecule agonists of the hypoxia (HIF-1) signaling pathway (AID 1224846; active = well fitted activation curve with a large enough effect in the signal ratio in the repeat runs, not every such curve was filed as active; the % refers to the signal ratio). In short, it runs like this:
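Cell line: CellSensor HRE-bla ME-180; 2,000 cells/well; 0.5% dialyzed FBS; 5 h preincubation; DMSO compound pin transfer; 17 h, 37C, 5% CO2; CCF4-AM added; bla FRET signal scored for activation.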
For orientation: Quantitative high-throughput screening tests each substance at several concentrations.

The nature of experiment [2]: qHTS assay to identify small molecule agonists of H2AX - cell viability counter screen (AID 1224847; calls by dose curve; also: top concentration of the series differs between compounds; nearly all actives have a fitted effect of over 30% in size). In short, it runs like this:
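Compounds tested at 15 concentrations were incubated 3 hr at 37C with wild-type CHO-K1 cells; cellular ATP-based luminescence (CellTiter-Glo) indicated viability.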

Experiment [3] is described as follows: qHTS RealTime-Glo MT Cell Viability Assay in HEK293 cells - 32 hour (AID 1224868). Also: nearly all actives have a fitted effect of over 50% in size. Also: potency is read from the fitted curve at half-maximal effect. An outline of the steps: (§1)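 Tox21 10K qHTS, HEK293, 600 cells/well, RealTime-Glo reagent co-dispensed with cells; 5 h preincubation, compound by pintool, 37 C, luminescence at 0–40 h.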
Experiment [4] in a line: A CellTox Green Cytotoxicity Assay to monitor cytotoxicity in HEK293 cells - 0 hour (AID 1224869). Also: nearly all actives have a fitted effect of over 50% in size. In short, it runs like this: (§2)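 Nonlytic real-time cytotoxicity: HEK293 + CellTox Green reagent plated, 5 h preincubation, pintool compound addition (23 nL in DMSO), 37 C for 40 h, fluorescence measured at successive time points.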
A short description of experiment [5]: qHTS RealTime-Glo MT Cell Viability Assay in HepG2 cells - 40 hour (AID 1224870). Also: nearly all actives have a fitted effect of over 50% in size. In short, it runs like this:
(§3)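 HepG2 cells mixed with RealTime-Glo MT reagents (NanoLuc plus cell-permeant prosubstrate) were seeded at 600 cells/well, incubated 5 h at 37 C/5% CO2, then pinned with compounds in DMSO; nonlytic luminescence tracked viability during 40 h treatment.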

A short description of experiment [6]: A CellTox Green Cytotoxicity Assay to monitor cytotoxicity in HEK293 cells - 40 hour (AID 1224871). Also: nearly all actives have a fitted effect of over 45% in size. Also: potency is read from the fitted curve at half-maximal effect. In short, it runs like this:
as §2

The nature of experiment [7]: qHTS RealTime-Glo MT Cell Viability Assay in HEK293 cells - 16 hour (AID 1224872). Also: top concentration of the series differs between compounds; nearly all actives have a fitted effect of over 50% in size. An outline of the steps: as §1
The nature of experiment [8]: qHTS RealTime-Glo MT Cell Viability Assay in HepG2 cells - 8 hour (AID 1224873). Also: nearly all actives have a fitted effect of over 55% in size. In short, it runs like this: as §3
The nature of experiment [9]: qHTS RealTime-Glo MT Cell Viability Assay in HEK293 cells - 40 hour (AID 1224874). Also: nearly all actives have a fitted effect of over 50% in size. Also: potency is read from the fitted curve at half-maximal effect. The following applies: RealTime-Glo luminescence; max response: stronger effect = lower value. An outline of the steps: (§4)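 Cells were seeded together with NanoLuc luciferase and a prosubstrate that viable cells reduce to a luciferase substrate. After a 5 h incubation at 37 C/5% CO2, compounds were added and luminescence was measured repeatedly during 40 h of treatment.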

The nature of experiment [10]: A CellTox Green Cytotoxicity Assay to monitor cytotoxicity in HepG2 cells - 16 hour (AID 1224876). Also: nearly all actives have a fitted effect of over 45% in size. In short, it runs like this: (§5)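 Read-out is fluorescence of a cyanine dye excluded from live cells that stains DNA of dead HepG2 cells, with signal proportional to cytotoxicity. Plates were read at 0, 8, 16, 24, 32 and 40 h after compound addition.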
Experiment [11] is described as follows: qHTS RealTime-Glo MT Cell Viability Assay in HepG2 cells - 32 hour (AID 1224877). Also: nearly all actives have a fitted effect of over 55% in size. In short, it runs like this:
(§6)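 Cells + NanoLuc/prosubstrate dispensed (600 cells/well) → 5 h at 37 C/5% CO2 → compounds in DMSO transferred → 40 h incubation at 37 C, luminescence read at 0, 8, 16, 24, 32, 40 h.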

Experiment [12] in a line: A CellTox Green Cytotoxicity Assay to monitor cytotoxicity in HepG2 cells - 24 hour (AID 1224878). Also: nearly all actives have a fitted effect of over 45% in size. In short, it runs like this:
as §5

Experiment [13] in a line: A CellTox Green Cytotoxicity Assay to monitor cytotoxicity in HepG2 cells - 40 hour (AID 1224879). Also: nearly all actives have a fitted effect of over 40% in size. In short, it runs like this: as §5
Experiment [14] can be described thus: qHTS RealTime-Glo MT Cell Viability Assay in HEK293 cells - 0 hour (AID 1224880). Also: nearly all actives have a fitted effect of over 45% in size. Also: potency is read from the fitted curve at half-maximal effect. In short, it runs like this:
as §4

A short description of experiment [15]: A CellTox Green Cytotoxicity Assay to monitor cytotoxicity in HEK293 cells - 32 hour (AID 1224881). Also: nearly all actives have a fitted effect of over 40% in size. An outline of the steps:
as §2

Experiment [16] in a line: qHTS assay to identify small molecule antagonists of the estrogen related receptor (ERR) signaling pathway from Tox21 library (AID 1224848). Also: nearly all actives have a fitted effect of over 50% in size. In short, it runs like this:
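Screening used an ERR reporter line supplied by NTP, exposed for 18 h at 37 C to library compounds delivered in DMSO. Signal was luciferase luminescence developed with ONE-Glo at room temperature for 30 min.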

The nature of experiment [17]: qHTS RealTime-Glo MT Cell Viability Assay in HepG2 cells - 24 hour (AID 1224867). Also: nearly all actives have a fitted effect of over 50% in size. In short, it runs like this: as §6
Experiment [18] in a line: A CellTox Green Cytotoxicity Assay to monitor cytotoxicity in HEK293 cells - 24 hour (AID 1224875). An outline of the steps:
as §2

Experiment [19] is described as follows: qHTS assay to identify small molecule agonists of the estrogen related receptor (ERR) signaling pathway from Tox21 library (AID 1224849; calls by dose curve; also: nearly all actives have a fitted effect of over 15% in size). In short, it runs like this: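 ERR cells, 6 h pre-incubation 37 C/5% CO2; cpd in DMSO pinned; 18 h 37 C; ONE-Glo added, 30 min RT; luminescence read. Agonist mode, qHTS.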

From PubChem BioAssay (Tox21) come the findings set out here.

A number with no mark means an inactive call. Records with an inconclusive call do not appear. The source made the active and inactive calls. Unless noted, calls follow the shape of the dose curve; as a rule, active = well fitted curve in the direction sought with a large enough effect in the repeat runs; inconclusive = weak or mixed curves; inactive = no such curve, though single readings can be large; an effect the other way counts as inactive or inconclusive.
% is scaled to controls: 0 for no effect and ±100 for the full control effect.

For `C1CCC2(CCCCO2)OC1`, the compound was called inactive in experiment [1], in experiment [2], in experiment [4], in experiment [8], in experiment [10] and in experiment [12]. Also, the compound was called inactive in experiment [15]. The Potency result in experiment [3], in experiment [5], in experiment [6], in [7], in experiment [11] and in experiment [13] was “inactive” throughout. For the same compound, in experiment [14], the Potency entry is “inactive”. The max response in experiment [9] was -6.53%.

On to `CC(C)COC(=O)c1ccc(N)cc1`, for which the result in experiment [1], in experiment [2], in [17], in [4], in experiment [8] and in experiment [18] was inactive. Further, the compound was classed as inactive in [10] and in [15]. Moreover, the Potency entry in [16], in experiment [3], in experiment [5], in experiment [6], in [7] and in [11] was “inactive” throughout. Moreover, the Potency result in experiment [13] and in [14] was “inactive” each time. For the same compound, in experiment [9], the max response is -12.8%.

In the case of `COc1cc(C(=O)NCc2ccc(OCCN(C)C)cc2)cc(OC)c1OC`, the call in experiment [2], in [17], in [4], in [8], in [18] and in experiment [10] was inactive. Also, the call in experiment [15] was inactive. For the same compound, the Potency entry in experiment [3], in [5], in [6], in experiment [7], in experiment [11] and in experiment [13] was “inactive” in each case. In experiment [14], the Potency result is “inactive”. Besides, in experiment [9], the max response is -23.7%.

Regarding `CC(C)CC(C)(N)C#N` (stereo unspecified), the call in experiment [1], in experiment [2], in [4], in experiment [8], in experiment [18] and in experiment [10] was inactive. The compound was called inactive in experiment [15]. Besides, the Potency result in experiment [3], in experiment [5], in experiment [7], in experiment [11], in experiment [13] and in experiment [14] was “inactive” each time. In addition, the max response in [9] is 5.01%.

For `CN(C)[C@@H]1C(=O)C(C(=O)NCN2CCCC2)=C(O)[C@@]2(O)C(=O)C3=C(O)c4c(O)cccc4[C@@](C)(O)C3C[C@@H]12` (stereo partly specified), the compound was called inactive in [17], in experiment [4], in [8], in [18], in [10] and in experiment [12]. The result in experiment [15] was inactive. In addition, the Potency entry in [3], in experiment [5], in experiment [6], in experiment [7], in experiment [11] and in experiment [13] was “inactive” each time. Further, the Potency entry in experiment [14] was “inactive”. The max response in experiment [9] was 7.86%.

`C=C(C)C(=O)OCCOCCOCCOCCOC(=O)C(=C)C`: the compound was classed as inactive in experiment [1], in experiment [2], in experiment [17], in experiment [4], in experiment [8] and in experiment [18]. Further, the outcome in experiment [10], in experiment [12] and in experiment [15] was inactive. Moreover, the Potency result in [5], in [6], in experiment [7], in experiment [11], in [13] and in experiment [14] was “inactive” in each case.

`CC(C)C1CCC(O)CC1` (stereo unspecified): the compound was called inactive in experiment [1], in experiment [2], in experiment [4], in experiment [8], in [10] and in experiment [15]. For the same compound, the Potency entry in experiment [3], in experiment [5], in experiment [6], in [7], in [11] and in [14] was “inactive” throughout. In [9], the max response is 7.59%.

`COC(=O)C1=C(C)NC(C)=C(C(=O)OC(C)C)C1c1cccc2nonc12` (stereo unspecified): the result in experiment [2], in [19], in experiment [4], in [18], in experiment [10] and in experiment [15] was inactive. The Potency in experiment [3] was 19 µM (active); in experiment [9], 16.9 µM (active); in experiment [14], 1.69 µM (active). Further, the Potency result in [6] and in experiment [13] was “inactive” in each case.

In the case of `O=C(O)CNC(=O)c1ccccc1`, the compound was called inactive in experiment [1], in [2], in [17], in experiment [4], in [8] and in [18]. The call in experiment [10], in [12] and in experiment [15] was inactive. In addition, the Potency entry in [3], in experiment [5], in [6], in experiment [7], in experiment [11] and in [14] was “inactive” in each case. Also, in experiment [9], the max response is -1.85%.

As for `O=C(c1ccccc1)C1(O)CCCCC1`, the result in experiment [1], in experiment [2], in [17], in experiment [4], in experiment [8] and in experiment [18] was inactive. Besides, the call in experiment [10] and in [12] was inactive. Also, the Potency entry in experiment [3], in experiment [5], in [6], in experiment [7], in experiment [11] and in experiment [13] was “inactive” in each case. In addition, the Potency entry in experiment [14] was “inactive”. In addition, the max response in experiment [9] was -2.37%.

Take `O=C(c1ccccc1O)c1ccccc1O`: the call in experiment [1], in [17], in experiment [4], in experiment [8], in experiment [18] and in experiment [10] was inactive. In experiment [12], the result was inactive. For the same compound, the Potency in experiment [6] is 48.5 µM (active). Besides, the Potency result in [11], in experiment [13] and in [14] was “inactive” in each case.

`CCN1CCOCC1`: the compound was classed as inactive in [1], in experiment [2], in experiment [17], in experiment [4], in experiment [8] and in experiment [18]. For the same compound, the call in experiment [10], in experiment [12] and in experiment [15] was inactive. Further, the Potency entry in experiment [3], in experiment [5], in experiment [6], in [7], in experiment [11] and in experiment [13] was “inactive” each time. Also, in experiment [14], the Potency result is “inactive”. Further, in experiment [9], the max response is -0.712%.

For the compound `CC1(C)[C@@H]2CC[C@@]1(C)[C@H](O)C2`, the outcome in experiment [1], in [2], in experiment [17], in experiment [4], in experiment [8] and in experiment [18] was inactive. Also, the result in experiment [10], in experiment [12] and in experiment [15] was inactive. In addition, the Potency entry in [3], in experiment [5], in experiment [6], in [7], in experiment [11] and in [13] was “inactive” each time. For the same compound, the max response in [9] was 2.75%.
